Laboratory results reported in PubChem BioAssay (NCI).
This is part of a sample that, as a whole, favours compounds with a hit. Of some 83,000 tested, about 20% had one in any assay.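 The endpoint reported here, percent growth, reads 100 for growth as untreated, 0 for no net growth and -100 for all cells dead.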 Values without a mark were called inactive. The source made the active and inactive calls. Rule for the calls: active = growth percent below 10; inactive = the rest.

The molecules below were run on MDA-MB-468 breast (assay: NCI-60 one-dose screen, 48 h (100 = growth as untreated, 0 = no growth, -100 = all killed)). Conditions: 10 µM unless noted.

Structure (SMILES)	growth
O=C(NNC(=O)c1nc2cc(F)ccc2n2cccc12)c1cnccn1	22.2%
COc1ccc(C(=O)C/C(=C\c2ccc(O)c(OC)c2)C(=O)NN)cc1	27.6%
N/C(=N\c1nc2ccccc2s1)NC(=O)Nc1ccccc1Cl	16.6%
O=S(Cc1ccccc1)/C(=C/NC(=S)Nc1ccccc1)c1ccccc1 (centres undefined)	108%
O=C(/C=C/c1cn(-c2ccccc2)nc1-c1ccccc1)OCc1cn(-c2cccc([N+](=O)[O-])c2)nn1	107%
CC/C=C\C/C=C\C[C@H](O)C/C=C1/C(=O)C=C[C@@H]1C/C=C\CCCC(=O)O	23.5%
COc1cc2c(c(OC)c1)C1c3ccccc3NC(=O)N1CC2 (centres undefined)	-0.759% (active)
CCCCCCn1c(-c2ccc(C(=O)O/N=C(\N)c3ccc4ccccc4c3)cc2)nc(-c2ccccc2)c1-c1ccccc1	78.8%
CC(C)c1ncc(CO)n1Cc1c(Cl)cccc1Cl	97.5%
Cc1cc2c(-c3nc4ccccn4c3NC34CC5CC(CC(C5)C3)C4)c(O)c(O)cc2c(O)c1-c1c(C)cc2c(-c3nc4ccccn4c3NC34CC5CC(CC(C5)C3)C4)c(O)c(O)cc2c1O	-10.7% (active)
Cc1cc2nc3c4cccc(O)c4n(CCN(C)C)c3nc2cc1C	0.835% (active)
O=C(Nc1cc(Cl)cc(Cl)c1)Oc1c(Cl)c(Cl)c(Cl)c(Cl)c1Cl	101%
O=[N+]([O-])c1ccc(CO)cc1	0.448% (active)
COc1ccc(-n2nc(C)c3c(Nc4ccc(NC(=O)Nc5cccc(C(F)(F)F)c5)cc4)ncnc32)cc1	-14% (active)
Fc1ccc(NC(=S)c2ccccc2)cc1	97.5%
CN(C)c1ccc(Cc2cc(-c3ccccc3)nn(C/C(=N/O)c3ccccc3)c2=O)cc1	57.1%
O=C1N=NC2=C1c1c3ccccc3c(O)n1CC2	96.6%
N#Cc1ncc(-c2cc(F)ccc2F)c(NC2CCCCCC2)n1	90.3%
CCCCCCCCCCCC1=NC(C)(C)CN1C(C)(C)CO	-16% (active)
COc1cc2c3c(n(CCCN4CCCC4)c(=O)c2cc1OC)-c1cc2c(cc1C3=O)OCO2	84.1%
COc1cccc(-c2nn(-c3ccccc3)cc2-c2ccnc(NCCCNS(=O)(=O)c3ccc(Cl)cc3)c2)c1	25.6%
CN1C(=O)C(C2=NNC(c3ccccc3C(=O)O)C2)C(=O)N(C)C1=O (centres undefined)	96.4%
O=c1[nH]c2cc(O)ccc2n2cc3c(F)cccc3c12	28.7%
OCc1ccccn1	99.9%
